According to the supplement of paper PMC4466140:

Each binder was assayed against AgAbp1 (assay: SPOT peptide array binding signal intensity (averaged, normalized) (arbitrary units (background-subtracted, floor 0; scale differs between SH3 domains)); higher = stronger binding of the SH3 domain to the peptide).
Method: (§1)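 GST-tagged SH3 domains from S. cerevisiae (Sc), A. gossypii (Ag), C. albicans (Ca) and S. pombe (Sp) were incubated at 10 ug/ml overnight at 4 C on cellulose SPOT membranes carrying 292 synthetic 15-mer peptides mined from the S. cerevisiae proteome (cysteines replaced by serines). Binding was detected with anti-GST antibody, HRP secondary and chemiluminescence, quantified with Genespotter, and reported as normalized spot intensities averaged over biological replicates.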
For NILKRRPLKLEAPSK, the “SPOT peptide array binding signal intensity” value was 27.5.

Each binder was assayed against AgBbc1 in the same assay as above.
Method: as §1
In the case of NILKRRPLKLEAPSK, the “SPOT peptide array binding signal intensity” value is reported as 0.25.

Each binder was assayed against AgBem1-D1 in the same assay as above.
Method: as §1
For NILKRRPLKLEAPSK, the “SPOT peptide array binding signal intensity” value was 65.

The binders below were run against AgBzz1-D1 in the same assay as above.
Method: as §1
NILKRRPLKLEAPSK was tested, and the “SPOT peptide array binding signal intensity” value was 14.

Each binder was assayed against AgBzz1-D2 in the same assay as above.
Method: as §1
With NILKRRPLKLEAPSK the “SPOT peptide array binding signal intensity” value was 8.

Each binder was assayed against AgCyk3 in the same assay as above.
Method: as §1
In the case of NILKRRPLKLEAPSK, the “SPOT peptide array binding signal intensity” value is reported as ≤ 0.

What follows are binders tested against AgFus1 in the same assay as above.
Method: as §1
For NILKRRPLKLEAPSK, the “SPOT peptide array binding signal intensity” value was 77.

Each binder was assayed against AgHof1 in the same assay as above.
Method: as §1
For NILKRRPLKLEAPSK, the “SPOT peptide array binding signal intensity” value was 1.25.

The binders below were run against AgHse1 in the same assay as above.
Method: as §1
In the case of NILKRRPLKLEAPSK, the “SPOT peptide array binding signal intensity” value is reported as 1740.

What follows are binders tested against AgLsb1 in the same assay as above.
Method: as §1
NILKRRPLKLEAPSK was tested, and the “SPOT peptide array binding signal intensity” value was 0.5.

What follows are binders tested against AgLsb4 in the same assay as above.
Method: as §1
In the case of NILKRRPLKLEAPSK, the “SPOT peptide array binding signal intensity” value is reported as 41.

The binders below were run against AgMyo5 in the same assay as above.
Method: as §1
With NILKRRPLKLEAPSK the “SPOT peptide array binding signal intensity” value was ≤ 0.

The binders below were run against AgNbp2 in the same assay as above.
Method: as §1
With NILKRRPLKLEAPSK the “SPOT peptide array binding signal intensity” value was 32.

Each binder was assayed against AgRvs167 in the same assay as above.
Method: as §1
For NILKRRPLKLEAPSK, the “SPOT peptide array binding signal intensity” value was 4.5.

These binders were tested against AgSho1 in the same assay as above.
Method: as §1
In the case of NILKRRPLKLEAPSK, the “SPOT peptide array binding signal intensity” value is reported as ≤ 0.

Each binder was assayed against AgSla1-D1-D2 in the same assay as above.
Method: as §1
NILKRRPLKLEAPSK was tested, and the “SPOT peptide array binding signal intensity” value was 7.

The binders below were run against AgSla1-D3 in the same assay as above.
Method: as §1
In the case of NILKRRPLKLEAPSK, the “SPOT peptide array binding signal intensity” value is reported as ≤ 0.

What follows are binders tested against CaAbp1-D1 in the same assay as above.
Method: as §1
In the case of NILKRRPLKLEAPSK, the “SPOT peptide array binding signal intensity” value is reported as 478.

The binders below were run against CaAbp1-D2 in the same assay as above.
Method: as §1
With NILKRRPLKLEAPSK the “SPOT peptide array binding signal intensity” value was 96.

These binders were tested against CaBbc1 in the same assay as above.
Method: as §1
In the case of NILKRRPLKLEAPSK, the “SPOT peptide array binding signal intensity” value is reported as 1.25.

What follows are binders tested against CaBem1-D1 in the same assay as above.
Method: as §1
With NILKRRPLKLEAPSK the “SPOT peptide array binding signal intensity” value was ≤ 0.

The binders below were run against CaBzz1-D1 in the same assay as above.
Method: as §1
For NILKRRPLKLEAPSK, the “SPOT peptide array binding signal intensity” value was ≤ 0.

Each binder was assayed against CaBzz1-D2 in the same assay as above.
Method: as §1
In the case of NILKRRPLKLEAPSK, the “SPOT peptide array binding signal intensity” value is reported as 14.

These binders were tested against CaCyk3 in the same assay as above.
Method: as §1
For NILKRRPLKLEAPSK, the “SPOT peptide array binding signal intensity” value was 8.

Each binder was assayed against CaFus1 in the same assay as above.
Method: as §1
For NILKRRPLKLEAPSK, the “SPOT peptide array binding signal intensity” value was 534.

These binders were tested against CaHof1 in the same assay as above.
Method: as §1
NILKRRPLKLEAPSK was tested, and the “SPOT peptide array binding signal intensity” value was 0.25.

Each binder was assayed against CaHse1 in the same assay as above.
Method: as §1
In the case of NILKRRPLKLEAPSK, the “SPOT peptide array binding signal intensity” value is reported as 27.5.

These binders were tested against CaLsb1 in the same assay as above.
Method: as §1
With NILKRRPLKLEAPSK the “SPOT peptide array binding signal intensity” value was ≤ 0.

The binders below were run against CaLsb4 in the same assay as above.
Method: as §1
NILKRRPLKLEAPSK was tested, and the “SPOT peptide array binding signal intensity” value was ≤ 0.

Each binder was assayed against CaMyo5 in the same assay as above.
Method: as §1
With NILKRRPLKLEAPSK the “SPOT peptide array binding signal intensity” value was 1.5.

The binders below were run against CaNbp2 in the same assay as above.
Method: as §1
NILKRRPLKLEAPSK was tested, and the “SPOT peptide array binding signal intensity” value was 284.

Each binder was assayed against CaRvs167 in the same assay as above.
Method: as §1
With NILKRRPLKLEAPSK the “SPOT peptide array binding signal intensity” value was 31.7.

Each binder was assayed against CaRvs167-3 in the same assay as above.
Method: as §1
In the case of NILKRRPLKLEAPSK, the “SPOT peptide array binding signal intensity” value is reported as 24.

These binders were tested against CaSho1 in the same assay as above.
Method: as §1
In the case of NILKRRPLKLEAPSK, the “SPOT peptide array binding signal intensity” value is reported as 93.5.

Each binder was assayed against CaSla1-D1-D2 in the same assay as above.
Method: as §1
NILKRRPLKLEAPSK was tested, and the “SPOT peptide array binding signal intensity” value was 10.5.

These binders were tested against CaSla1-D3 in the same assay as above.
Method: as §1
With NILKRRPLKLEAPSK the “SPOT peptide array binding signal intensity” value was ≤ 0.

What follows are binders tested against ScAbp1 in the same assay as above.
Method: as §1
For NILKRRPLKLEAPSK, the “SPOT peptide array binding signal intensity” value was 296.

Each binder was assayed against ScBbc1 in the same assay as above.
Method: as §1
For NILKRRPLKLEAPSK, the “SPOT peptide array binding signal intensity” value was ≤ 0.

The binders below were run against ScBem1-D1 in the same assay as above.
Method: as §1
With NILKRRPLKLEAPSK the “SPOT peptide array binding signal intensity” value was 10.

Each binder was assayed against ScBzz1-D1 in the same assay as above.
Method: as §1
For NILKRRPLKLEAPSK, the “SPOT peptide array binding signal intensity” value was 12.

These binders were tested against ScBzz1-D2 in the same assay as above.
Method: as §1
With NILKRRPLKLEAPSK the “SPOT peptide array binding signal intensity” value was ≤ 0.

The binders below were run against ScCyk3 in the same assay as above.
Method: as §1
NILKRRPLKLEAPSK was tested, and the “SPOT peptide array binding signal intensity” value was 33.

What follows are binders tested against ScFus1 in the same assay as above.
Method: as §1
NILKRRPLKLEAPSK was tested, and the “SPOT peptide array binding signal intensity” value was 149.

The binders below were run against ScHof1 in the same assay as above.
Method: as §1
For NILKRRPLKLEAPSK, the “SPOT peptide array binding signal intensity” value was ≤ 0.

These binders were tested against ScHse1 in the same assay as above.
Method: as §1
For NILKRRPLKLEAPSK, the “SPOT peptide array binding signal intensity” value was 2660.

The binders below were run against ScLsb1 in the same assay as above.
Method: as §1
For NILKRRPLKLEAPSK, the “SPOT peptide array binding signal intensity” value was 2.5.

What follows are binders tested against ScLsb2 in the same assay as above.
Method: as §1
With NILKRRPLKLEAPSK the “SPOT peptide array binding signal intensity” value was 1.

The binders below were run against ScLsb3 in the same assay as above.
Method: as §1
NILKRRPLKLEAPSK was tested, and the “SPOT peptide array binding signal intensity” value was 76.

Each binder was assayed against ScLsb4 in the same assay as above.
Method: as §1
With NILKRRPLKLEAPSK the “SPOT peptide array binding signal intensity” value was 2.

The binders below were run against ScMyo3 in the same assay as above.
Method: as §1
For NILKRRPLKLEAPSK, the “SPOT peptide array binding signal intensity” value was 0.25.

The binders below were run against ScMyo5 in the same assay as above.
Method: as §1
For NILKRRPLKLEAPSK, the “SPOT peptide array binding signal intensity” value was ≤ 0.

Each binder was assayed against ScNbp2 in the same assay as above.
Method: as §1
NILKRRPLKLEAPSK was tested, and the “SPOT peptide array binding signal intensity” value was 46.

These binders were tested against ScPex13 in the same assay as above.
Method: as §1
For NILKRRPLKLEAPSK, the “SPOT peptide array binding signal intensity” value was ≤ 0.

What follows are binders tested against ScRvs167 in the same assay as above.
Method: as §1
NILKRRPLKLEAPSK was tested, and the “SPOT peptide array binding signal intensity” value was 2.5.

What follows are binders tested against ScSho1 in the same assay as above.
Method: as §1
For NILKRRPLKLEAPSK, the “SPOT peptide array binding signal intensity” value was 368.

The binders below were run against ScSla1-D1-D2 in the same assay as above.
Method: as §1
For NILKRRPLKLEAPSK, the “SPOT peptide array binding signal intensity” value was 39.

The binders below were run against ScSla1-D3 in the same assay as above.
Method: as §1
With NILKRRPLKLEAPSK the “SPOT peptide array binding signal intensity” value was ≤ 0.

The binders below were run against SpAbp1-D1 in the same assay as above.
Method: as §1
With NILKRRPLKLEAPSK the “SPOT peptide array binding signal intensity” value was 64.5.

These binders were tested against SpBbc1 in the same assay as above.
Method: as §1
With NILKRRPLKLEAPSK the “SPOT peptide array binding signal intensity” value was 0.75.

Each binder was assayed against SpBzz1-D1 in the same assay as above.
Method: as §1
NILKRRPLKLEAPSK was tested, and the “SPOT peptide array binding signal intensity” value was 64.
